Bioassay records as filed in PubChem.
Most compounds without a hit are left out; they make up all but 4.6% or so of the library.
D1 antagonist – human D1 dopamine receptor antagonism. P21728. HEK293 TREx D1 cells, calcium flux, dopamine EC80; active compounds read low. activity change, negative = inhibition, % at 10 µM. 3.2% of 360,000 active; in the data active = activity change below about -30%; note: % is set by controls: 0 for no effect and ±100 for the full control effect
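Allosteric or orthosteric antagonism assessed as attenuation of the calcium response to EC80 dopamine, added 180 s after compound, in induced HEK293 Trex D1 cells loaded with no-wash calcium dye.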
TRHR agonist-1 – activates the human TRH receptor; P34981; TRHR cells, calcium flux fluo-8, FDSS agonist mode; activation, % at 2 µM; 0.18% of 360,000 active; in the data active = activation above about 30%; note: 0% is about no effect
Target sequence (P34981 whole entry, looked up): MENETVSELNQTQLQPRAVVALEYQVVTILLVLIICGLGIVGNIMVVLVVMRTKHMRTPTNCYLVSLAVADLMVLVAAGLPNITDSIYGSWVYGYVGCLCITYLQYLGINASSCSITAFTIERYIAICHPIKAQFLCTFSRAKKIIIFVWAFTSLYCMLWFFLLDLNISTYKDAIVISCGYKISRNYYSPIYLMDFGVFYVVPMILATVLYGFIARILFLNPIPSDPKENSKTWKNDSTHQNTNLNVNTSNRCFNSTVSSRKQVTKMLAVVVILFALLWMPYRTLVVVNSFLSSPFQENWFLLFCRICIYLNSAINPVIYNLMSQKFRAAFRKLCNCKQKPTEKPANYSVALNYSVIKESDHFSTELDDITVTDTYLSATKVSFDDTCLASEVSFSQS
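Steps: seed TRHR cells overnight; add fluo-8 no-wash Ca dye, RT 30 min–1.5 h; record 10 s baseline; pin-transfer compounds; monitor fluorescence 1 cycle/s for the agonist window. Calcium increases flag candidate agonists.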
D1 potentiator – enhances dopamine response at the human D1 receptor | HEK293 TREx D1 cells, calcium flux, dopamine EC20 potentiation | potentiation, % at 10 µM | 0.036% of 360,000 active | AID 504651; in the data active = potentiation above about 30%; note: 0% is about no effect
D1 ag – human D1 receptor agonism | activation, % at 2 µM | 1% of 360,000 active | AID 504660 | P21728 | HEK293 T-REx D1 cells, calcium flux, agonist mode; in the data active = activation above about 30%; note: 0% is about no effect
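Agonism was scored from calcium flux recorded over 180 s (1 read/s) after pintool compound addition, following a 10-cycle baseline. Cells were inducible force-coupled HEK293 TREx D1, plated overnight at 30 C and loaded with no-wash calcium dye.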
TRHR enhancer-1 – allosterically enhances the human TRH receptor. P34981. TRHR cells, fluo-8 calcium fluorescence, EC20 TRH enhancement. enhancement, % at 2 µM. 0.66% of 360,000 active. AID 493056; in the data active = enhancement above about 30%; note: 0% is about no effect
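TRHR-expressing cells loaded with fluo-8 calcium dye were read kinetically (ex 480/em 530) during compound addition, then stimulated with an EC20 of TRH (10 nM final). Enhancement of the Gq-mediated intracellular calcium response was scored.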
TRHR enhancer-2 – confirmation of human TRH receptor allosteric enhancers | 970 tested, under 10 active | activity change, negative = inhibition, % at 46.1 µM | AID 493076 | TRH receptor cell assay, enhancer confirmation qHTS | shares compounds with TRHR enhancer-1;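 note: compound effect scored on response to added TRH at EC20 of 10 nM; 0% is about no effect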
TRHR agonist-2 – human TRH receptor agonism confirmation; Potency, µM (titrated, usually from 46.1 µM), without a hit: top-dose activation, most hits filed as activators; 8% of 970 active; shares compounds with TRHR enhancer-1; TRHR-expressing cells, agonist activation read-out; note: potency is the fitted concentration of half-maximal effect; 0% is about no effect; nearly all actives have a fitted effect of over 75% in size
Active calls of the source: *; ? = inconclusive; nt = no result shown. Unless noted, calls come from the whole dose curve; as a rule, active = well fitted curve in the direction sought with a large enough effect; inconclusive = small, poorly fitted or top-dose-only effect, or another doubt; inactive = no such curve, though single readings can be large; an effect the other way counts as inactive or inconclusive.

SMILES | D1 antagonist | TRHR agonist-1 | D1 potentiator | D1 ag | TRHR enhancer-1 | TRHR enhancer-2 | TRHR agonist-2
CCCc1cc(N2CCN(c3cccc(C)c3C)CC2)n2cnnc2n1 | 12.6 | -1.7 | 0.2 | 2.0 | -9.3 | nt | nt
CCc1ccc(S(=O)(=O)/N=C2\C=C(NS(=O)(=O)c3ccccc3)C(=O)c3ccccc32)cc1 | -19.3 | -0.6 | -2.1 | -0.5 | 48.9* | -7.4 | 2.0%
Cn1c(=O)c(=O)n(C)c2cc(S(=O)(=O)CCC(=O)Nc3ccc(F)cc3)ccc21 | 18.9 | -0.2 | 1.2 | 0.4 | 0.8 | nt | nt
NC(=O)c1ccc(F)cc1 | 3.9 | 1.8 | -3.7 | 3.8 | 59.2* | 5.8 | -0.7%
CN(C)CCn1c2c(c(SCC(=O)Nc3ccc(F)cc3F)nc1=O)CCC2 | nt | 0.3 | -1.8 | 0.6 | -1.7 | nt | nt
Cc1cc(C)c2c(n1)nn1c(NCCCN(C)C)cc(C)nc21 | 1.0 | -0.3 | -3.8 | -0.1 | 57.4* | 2.1 | -0.4%
CC(=O)Nc1ccccc1-c1nn[nH]n1 | 1.5 | 44.0* | 9.1 | 2.0 | 11.2 | -5.8 | -0.7%
Cc1cc(SC(C)C(=O)NCC(=O)Nc2ccc(F)c(F)c2F)nc2ccccc12 (stereo unspecified) | 4.0 | 0.1 | 2.4 | 0.9 | 43.5* | ? | 2.4%
N#C/C(=C/c1ccc(N2CCCCCC2)o1)c1cccc(F)c1 | -4.5 | 1.4 | -8.1 | 3.2 | -12.5 | nt | nt
CN1CCS/C1=C/C=C1\SC(=S)N(CC(=O)O)C1=O | 8.5 | 26.7 | -3.6 | 41.9* | -3.2 | 3.7 | 20.6µM*
COc1ccc(/C=N\NC(=O)CCN2CCN(c3ccccc3)CC2)cc1OC | 2.6 | 0.4 | -7.0 | -0.3 | 0.5 | nt | nt
COc1ccccc1CNC(=O)N1CCN(S(=O)(=O)c2ccc(C)cc2)CC1 | -8.7 | -0.8 | 7.4 | 5.0 | 42.4* | -8.8 | -0.5%
COc1cc(NC(=O)c2cc(-c3cccc(Cl)c3)on2)c(OC)cc1Cl | -1.1 | -1.8 | -1.5 | 20.3 | -2.1 | nt | nt
CC1CCN(S(=O)(=O)N2CCC(C(=O)NCc3ccccc3Cl)CC2)CC1 | -1.0 | -1.1 | -2.7 | -2.4 | 0.3 | nt | nt
COc1cc(NC(=O)C2CCN(S(=O)(=O)c3c(C)noc3/C=C/c3c(C)cc(C)cc3C)CC2)cc(OC)c1 | 2.1 | 1.3 | -0.8 | 4.9 | 2.6 | nt | nt
CCOC(=O)C1(CC2CC2)CCN(S(=O)(=O)C[C@]23CC[C@H](CC2=O)C3(C)C)CC1 | 1.5 | 33.7* | -3.9 | 5.8 | 1.1 | 4.6 | ?
CCn1c(Oc2ccccc2C)nc2c1c(=O)n(C)c(=O)n2C | -4.2 | -2.0 | 3.0 | 4.5 | -3.3 | nt | nt
CCOc1ccc(CCNC(=O)Cn2nnc(-c3ccccc3Cl)n2)cc1OCC | 0.8 | -4.4 | -3.5 | -0.3 | 4.0 | nt | nt
CC(=O)Nc1ccc(S(=O)(=O)N(C)C2CCN(C)CC2)cc1 | -1.6 | 0.5 | -2.3 | 3.0 | -3.6 | nt | nt
Cc1ccc(NCC(=O)Nc2ccc(Br)cc2)cc1C | -48.1* | 0.0 | -7.5 | 4.5 | 70.3* | 4.1 | -0.3%
N#CNC(=Nc1cccc(C(F)(F)F)c1)SCc1ccc(C(=O)O)cc1 | -9.6 | 0.5 | -2.2 | 1.4 | 46.5* | 8.7 | 7.2%
Nc1c(S(=O)(=O)c2ccccc2)c2nc3ccccc3nc2n1Cc1ccco1 | -21.2 | 28.1 | -5.8 | 29.7 | 2.3 | -1.0 | ?
O=S(=O)(c1ccc(Cl)cc1)N(Cc1ccccn1)Cc1ccccn1 | 2.6 | -0.8 | -3.0 | 3.2 | -5.1 | nt | nt
CN(C)C(=O)/C(=C/c1cn(-c2ccccc2)nc1-c1cccc([N+](=O)[O-])c1)NC(=O)c1ccccc1 | -18.7 | -0.5 | 1.4 | 1.0 | 42.9* | 4.1 | -0.7%
Cc1ccc(-c2nnc(Nc3ccc(CC(N)=O)cc3)c3ccccc23)cc1S(N)(=O)=O | 1.8 | 0.2 | 0.7 | 1.8 | 52.0* | -4.5 | 3.1%
SMILES | D1 antagonist | TRHR agonist-1 | D1 potentiator | D1 ag | TRHR enhancer-1 | TRHR enhancer-2 | TRHR agonist-2
COCCN1CCN(Cc2cn(C)nc2-c2ccc(Oc3ccccc3)cc2)CC1 | -4.4 | -0.1 | 2.0 | 8.4 | 43.8* | -5.3 | 2.5%
CCCCn1c(=O)[nH]c2nc3cc(NC(C)=O)ccc3nc2c1=O | -4.3 | 11.2 | -1.4 | 10.5 | -4.6 | nt | nt
O=Cc1ccc(OCc2ccc3c(c2)OCO3)cc1 | -14.9 | 25.9 | 8.0 | 3.9 | -1.1 | -5.3 | 2.1%
NC(=O)CN1CCOCCOCCN(CC(N)=O)CCOCCOCC1 | 1.3 | -0.7 | -4.0 | -0.2 | 54.7* | ? | -0.6%
COc1cccc(/C=N/NC(=O)c2ccc(-c3ccccc3)cc2)c1O | -6.3 | 3.1 | 1.0 | 3.6 | 9.5 | nt | nt
COc1ccc(NC(=O)CN(C)C(=O)CNC(=O)c2sc3ccccc3c2Cl)cc1 | -1.0 | 0.1 | -8.7 | 0.6 | 44.7* | 0.8 | 1.2%
Cc1ccccc1NC(=O)CN1CCOCC1 | -2.2 | -0.1 | -3.0 | 2.5 | 55.9* | 14.5 | -0.4%
Cc1cc2c(s1)c1cnn(Cc3cccc(C(F)(F)F)c3)c(=O)c1n2C | -4.2 | 1.2 | -5.8 | 6.8 | -2.6 | nt | nt
N=c1sccn1CC(=O)Nc1ccc(S(N)(=O)=O)cc1 | 4.2 | 0.7 | -3.0 | 2.1 | 53.6* | -0.6 | -0.5%
CCN(C(=O)COC(=O)/C=C/c1ccccc1Cl)c1c(N)n(Cc2ccccc2)c(=O)[nH]c1=O | 3.8 | 0.6 | 1.7 | 1.4 | 51.6* | -2.9 | 2.3%
Cc1cc(C)n(-c2nc3nonc3nc2-n2nc(C)cc2C)n1 | -2.0 | 0.0 | -0.1 | 0.6 | 54.2* | -3.9 | 4.1%
COc1ccc(-c2cc(C(=O)NCCc3ccc(OC)c(OC)c3)c3c(-c4ccc(F)cc4)[nH]nc3n2)cc1 | -19.0 | 0.2 | -1.6 | 2.6 | 3.8 | nt | nt
CCc1cccc2c(-c3ccccc3)nc(SCC(=O)Nc3ccccc3OC)nc12 | -6.2 | 1.7 | 4.5 | 1.6 | 8.0 | nt | nt
CCCC(=O)N1CCN(c2nc3ccc(F)cc3s2)CC1 | nt | 0.1 | 0.9 | 7.6 | -0.9 | nt | nt
Cc1[nH]nc2c1C(c1c[nH]c3ccccc13)C(C#N)=C(N)O2 (stereo unspecified) | -4.1 | 0.0 | -4.7 | 4.6 | 51.4* | -0.2 | 0.8%
Cc1ccccc1NC(=S)N(Cc1cccnc1)Cc1ccccc1Cl | 11.2 | -0.6 | -5.8 | 1.8 | 47.2* | ? | 5.8%
O=C(NCc1cccs1)c1nn(-c2ccccc2F)nc1CO | -1.3 | -0.9 | 0.3 | -0.2 | 1.0 | nt | nt
CCOC(=O)c1ccc(N2CCN(c3cccc(Cl)c3)CC2)c(NC(=O)Nc2ccc(OC)cc2OC)c1 | 4.4 | -0.2 | 2.2 | -3.4 | -0.5 | nt | nt
CCc1nc(SC)[nH]c(=O)c1C | 26.0 | -1.0 | -1.1 | 1.3 | 43.1* | -0.8 | -0.3%
